Common to all, as to design: scale not given: direction of the effect not stated beside the values
For experiment [1], the target named is Protein translocase subunit SecA (Escherichia coli (strain K12)) (UniProt P10408). Nature of the experiment: Assay to Identify E. coli SecA ATPase Inhibitors. It is filed as functional. Particulars: 30 µM.
Experiment [2] addresses T1, Ubiquitin-activating enzyme e1, putative (Leishmania donovani (strain BPK282A1)) (UniProt E9BSI1).
T1 sequence (whole entry): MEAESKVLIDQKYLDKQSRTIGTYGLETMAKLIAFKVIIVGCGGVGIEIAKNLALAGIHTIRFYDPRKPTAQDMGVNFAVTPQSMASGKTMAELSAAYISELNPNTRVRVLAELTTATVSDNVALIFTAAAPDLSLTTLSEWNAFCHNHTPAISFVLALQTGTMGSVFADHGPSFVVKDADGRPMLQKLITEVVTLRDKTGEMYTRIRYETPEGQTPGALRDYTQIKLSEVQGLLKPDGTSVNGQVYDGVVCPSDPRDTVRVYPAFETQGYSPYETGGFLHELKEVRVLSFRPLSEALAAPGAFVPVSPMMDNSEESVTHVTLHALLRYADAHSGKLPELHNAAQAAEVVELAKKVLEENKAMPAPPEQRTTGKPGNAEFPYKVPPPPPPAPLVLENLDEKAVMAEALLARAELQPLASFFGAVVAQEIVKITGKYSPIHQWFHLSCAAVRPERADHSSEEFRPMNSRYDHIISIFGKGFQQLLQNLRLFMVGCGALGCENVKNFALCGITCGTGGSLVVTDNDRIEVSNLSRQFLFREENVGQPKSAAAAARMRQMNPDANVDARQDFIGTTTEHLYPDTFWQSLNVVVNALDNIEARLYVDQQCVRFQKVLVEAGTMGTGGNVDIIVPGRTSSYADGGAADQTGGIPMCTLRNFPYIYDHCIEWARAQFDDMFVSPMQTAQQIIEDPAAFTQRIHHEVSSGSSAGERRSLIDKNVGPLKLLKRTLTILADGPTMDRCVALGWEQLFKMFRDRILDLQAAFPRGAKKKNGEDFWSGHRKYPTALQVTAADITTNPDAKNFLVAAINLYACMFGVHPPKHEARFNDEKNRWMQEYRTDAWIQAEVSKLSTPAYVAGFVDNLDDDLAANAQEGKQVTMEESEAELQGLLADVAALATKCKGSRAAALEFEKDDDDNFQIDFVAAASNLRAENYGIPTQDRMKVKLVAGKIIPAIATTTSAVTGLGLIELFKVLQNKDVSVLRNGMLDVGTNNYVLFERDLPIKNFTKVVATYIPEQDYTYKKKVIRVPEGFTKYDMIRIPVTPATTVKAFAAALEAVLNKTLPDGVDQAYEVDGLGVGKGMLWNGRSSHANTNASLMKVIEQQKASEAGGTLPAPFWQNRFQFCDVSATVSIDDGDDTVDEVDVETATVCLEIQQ
In words: Leishmania donovani Ubiquitin Activating Enzyme (LdE1). Type of experiment: functional. Particulars: 30 µM.

Experiment [3] addresses AMP-activated protein kinase, AMPK (Homo sapiens) (UniProt P54646+O43741+P54619+Q9UGJ0+Q9Y478+Q13131+Q9UGI9). Nature of the experiment: AMP-dependent Kinase enzyme assay. An in vitro enzyme assay that detects ADP turnover that is directly proportional to AMPK activity. This uses naive AMPK that is activated during the assay with MK-8722. The conditions noted are these: 30 µM. Type of experiment: functional.

The target of experiment [4] is Sialic acid-binding Ig-like lectin 9 (Homo sapiens) (UniProt Q9Y336). Nature of the experiment: Hs-Siglec9 ALPHAscreen SOP 20170721. The conditions noted are these: 10 µM. Background: In Alpha technology, singlet oxygen from a donor bead excites a nearby acceptor bead.
Sialic acid-binding Ig-like lectin 9 (Homo sapiens), sequence (Q9Y336 whole entry): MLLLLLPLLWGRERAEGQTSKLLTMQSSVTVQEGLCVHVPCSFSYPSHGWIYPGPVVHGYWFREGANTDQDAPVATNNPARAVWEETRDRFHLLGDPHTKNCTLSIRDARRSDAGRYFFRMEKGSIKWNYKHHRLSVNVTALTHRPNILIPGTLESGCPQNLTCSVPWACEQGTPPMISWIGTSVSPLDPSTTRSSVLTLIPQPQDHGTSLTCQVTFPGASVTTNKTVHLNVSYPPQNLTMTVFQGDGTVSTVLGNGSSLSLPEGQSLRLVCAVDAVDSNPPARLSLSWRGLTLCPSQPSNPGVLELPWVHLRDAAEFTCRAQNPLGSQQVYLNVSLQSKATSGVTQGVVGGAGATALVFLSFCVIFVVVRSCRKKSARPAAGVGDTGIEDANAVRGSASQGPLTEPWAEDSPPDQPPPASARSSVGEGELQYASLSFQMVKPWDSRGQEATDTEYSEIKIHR
The subject of the next experiment is Trypanosoma cruzi. In words: Trypanosoma cruzi phosphomannomutase and mannose-1-phosphate guanylyltransferase assay. It is filed as functional. Particulars: 10 µM.
Experiment [5] deals with T2, Arginase-2, mitochondrial (Homo sapiens) (UniProt P78540).
T2 sequence (whole entry): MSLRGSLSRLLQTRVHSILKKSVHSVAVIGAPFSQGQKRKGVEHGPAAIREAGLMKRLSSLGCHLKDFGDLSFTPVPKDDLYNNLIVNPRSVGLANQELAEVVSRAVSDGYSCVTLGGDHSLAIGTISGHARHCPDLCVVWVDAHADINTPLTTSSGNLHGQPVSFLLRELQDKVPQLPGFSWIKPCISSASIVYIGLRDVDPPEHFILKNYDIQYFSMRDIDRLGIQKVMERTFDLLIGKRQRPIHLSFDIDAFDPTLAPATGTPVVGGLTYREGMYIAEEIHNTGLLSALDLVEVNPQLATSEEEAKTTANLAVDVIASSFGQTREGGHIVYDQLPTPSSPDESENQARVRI
In words: in vitro enzyme assay to detect the production of urea directly proportional to the activity of Arginase II. Further: in the data most compounds retested in dose-response had high values. It is filed as functional. The conditions noted are these: 33.3 µM.

Experiment [6] deals with T3, Proteasome subunit beta (Trypanosoma cruzi) (UniProt O96673).
T3 sequence (whole entry): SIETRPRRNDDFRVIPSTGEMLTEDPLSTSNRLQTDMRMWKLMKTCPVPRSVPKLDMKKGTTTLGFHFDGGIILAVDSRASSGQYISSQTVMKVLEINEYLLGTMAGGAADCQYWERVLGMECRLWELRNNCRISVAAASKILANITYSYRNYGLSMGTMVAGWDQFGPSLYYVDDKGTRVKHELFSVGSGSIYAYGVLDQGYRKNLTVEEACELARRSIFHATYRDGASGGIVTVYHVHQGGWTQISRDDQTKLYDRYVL
Nature of the experiment: Trypanosoma cruzi proteasome chymotrypsin-like activity (TcProtChymo) assay. Further: in the data most compounds retested in dose-response had high values. It is filed as functional. The conditions noted are these: 9.37 µM.

The test system of a further experiment is N/A. In words: Trypanosoma cruzi proteasome luciferase counter-screen. It is filed as functional. The conditions noted are these: 9.37 µM.
The species entered for a further experiment is Homo sapiens. In words: To identify inhibition of the IFN signalling (Jak-Stat) pathway via expression of an eGFP reporter gene under the control of an IFN-stimulated response element (ISRE) containing MxA promoter. It is filed as functional. Particulars: 30 µM.
Experiment [7] deals with T4, Tyrosyl-tRNA synthetase, putative (Trypanosoma cruzi (strain CL Brener)) (UniProt Q4DSP6).
T4 sequence (whole entry): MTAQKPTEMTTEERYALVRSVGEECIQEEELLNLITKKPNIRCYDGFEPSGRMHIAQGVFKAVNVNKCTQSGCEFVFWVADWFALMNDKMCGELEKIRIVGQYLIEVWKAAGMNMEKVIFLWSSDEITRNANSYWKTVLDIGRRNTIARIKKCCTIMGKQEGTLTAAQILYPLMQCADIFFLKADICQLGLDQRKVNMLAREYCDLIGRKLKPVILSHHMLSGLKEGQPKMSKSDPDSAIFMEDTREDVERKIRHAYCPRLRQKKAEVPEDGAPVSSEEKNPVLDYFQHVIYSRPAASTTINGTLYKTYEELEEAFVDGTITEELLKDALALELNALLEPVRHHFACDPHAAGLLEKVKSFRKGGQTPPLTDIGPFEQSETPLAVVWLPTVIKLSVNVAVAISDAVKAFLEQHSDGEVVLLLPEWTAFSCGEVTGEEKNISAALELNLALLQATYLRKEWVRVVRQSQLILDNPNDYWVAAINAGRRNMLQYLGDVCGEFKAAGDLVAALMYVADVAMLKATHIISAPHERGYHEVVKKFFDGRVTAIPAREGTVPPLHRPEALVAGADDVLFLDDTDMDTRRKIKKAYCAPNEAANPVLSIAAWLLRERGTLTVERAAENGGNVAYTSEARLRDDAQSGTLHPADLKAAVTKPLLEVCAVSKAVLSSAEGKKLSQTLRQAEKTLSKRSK
In words: Trypanosoma cruzi tyrosyl tRNA synthetase (TcYRS) _High Tyrosine SOP. Further: in the data most compounds retested in dose-response had high values. Type of experiment: functional. Particulars: 30 µM.

The target in experiment [8] is T4, Tyrosyl-tRNA synthetase, putative (Trypanosoma cruzi (strain CL Brener)). Nature of the experiment: Trypanosoma cruzi tyrosyl tRNA synthetase (TcYRS) SOP. It is filed as functional. Particulars: 30 µM.
Experiment [9] has as its target Chromo domain-containing protein 1 (Saccharomyces cerevisiae (strain ATCC 204508 / S288c) (Baker's yeast)) (UniProt P32657). In words: ScCHD-1 Enzyme Inhibition Assay. Further: in the data most compounds retested in dose-response had high values. The conditions noted are these: 30 µM. Type of experiment: functional.

Several values for one entry are separate records, joined by “and”; a condition that tells them apart may be missing. Identical values can stand only once. For part of these data: Results with a measured potency or affinity are listed apart.

Protein translocase subunit SecA (Escherichia coli (strain K12)), sequence (P10408 whole entry): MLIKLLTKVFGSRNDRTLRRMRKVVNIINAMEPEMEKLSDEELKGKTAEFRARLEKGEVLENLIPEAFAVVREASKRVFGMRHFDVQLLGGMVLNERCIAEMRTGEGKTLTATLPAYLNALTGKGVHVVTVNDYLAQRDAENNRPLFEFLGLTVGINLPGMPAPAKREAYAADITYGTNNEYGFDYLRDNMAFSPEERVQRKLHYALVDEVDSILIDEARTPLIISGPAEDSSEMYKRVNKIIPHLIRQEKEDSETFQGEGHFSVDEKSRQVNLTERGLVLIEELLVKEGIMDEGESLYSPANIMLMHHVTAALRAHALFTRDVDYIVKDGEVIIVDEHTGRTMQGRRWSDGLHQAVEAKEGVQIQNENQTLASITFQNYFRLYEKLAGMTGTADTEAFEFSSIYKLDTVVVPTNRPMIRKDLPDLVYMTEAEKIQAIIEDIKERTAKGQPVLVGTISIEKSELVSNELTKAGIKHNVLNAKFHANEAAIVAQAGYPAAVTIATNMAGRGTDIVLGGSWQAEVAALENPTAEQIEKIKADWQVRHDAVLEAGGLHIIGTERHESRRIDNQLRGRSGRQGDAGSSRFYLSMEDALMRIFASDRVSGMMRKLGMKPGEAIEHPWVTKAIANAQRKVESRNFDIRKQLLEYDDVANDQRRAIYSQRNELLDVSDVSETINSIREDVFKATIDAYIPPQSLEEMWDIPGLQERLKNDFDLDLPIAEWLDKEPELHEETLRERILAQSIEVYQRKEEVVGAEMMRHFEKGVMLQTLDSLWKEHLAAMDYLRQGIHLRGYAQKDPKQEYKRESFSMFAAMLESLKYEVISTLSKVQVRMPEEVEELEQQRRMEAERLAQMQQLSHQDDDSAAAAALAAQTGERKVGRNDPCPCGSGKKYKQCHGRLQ
Chromo domain-containing protein 1 (Saccharomyces cerevisiae (strain ATCC 204508 / S288c) (Baker's yeast)), sequence (P32657 whole entry, the tested form may be a part): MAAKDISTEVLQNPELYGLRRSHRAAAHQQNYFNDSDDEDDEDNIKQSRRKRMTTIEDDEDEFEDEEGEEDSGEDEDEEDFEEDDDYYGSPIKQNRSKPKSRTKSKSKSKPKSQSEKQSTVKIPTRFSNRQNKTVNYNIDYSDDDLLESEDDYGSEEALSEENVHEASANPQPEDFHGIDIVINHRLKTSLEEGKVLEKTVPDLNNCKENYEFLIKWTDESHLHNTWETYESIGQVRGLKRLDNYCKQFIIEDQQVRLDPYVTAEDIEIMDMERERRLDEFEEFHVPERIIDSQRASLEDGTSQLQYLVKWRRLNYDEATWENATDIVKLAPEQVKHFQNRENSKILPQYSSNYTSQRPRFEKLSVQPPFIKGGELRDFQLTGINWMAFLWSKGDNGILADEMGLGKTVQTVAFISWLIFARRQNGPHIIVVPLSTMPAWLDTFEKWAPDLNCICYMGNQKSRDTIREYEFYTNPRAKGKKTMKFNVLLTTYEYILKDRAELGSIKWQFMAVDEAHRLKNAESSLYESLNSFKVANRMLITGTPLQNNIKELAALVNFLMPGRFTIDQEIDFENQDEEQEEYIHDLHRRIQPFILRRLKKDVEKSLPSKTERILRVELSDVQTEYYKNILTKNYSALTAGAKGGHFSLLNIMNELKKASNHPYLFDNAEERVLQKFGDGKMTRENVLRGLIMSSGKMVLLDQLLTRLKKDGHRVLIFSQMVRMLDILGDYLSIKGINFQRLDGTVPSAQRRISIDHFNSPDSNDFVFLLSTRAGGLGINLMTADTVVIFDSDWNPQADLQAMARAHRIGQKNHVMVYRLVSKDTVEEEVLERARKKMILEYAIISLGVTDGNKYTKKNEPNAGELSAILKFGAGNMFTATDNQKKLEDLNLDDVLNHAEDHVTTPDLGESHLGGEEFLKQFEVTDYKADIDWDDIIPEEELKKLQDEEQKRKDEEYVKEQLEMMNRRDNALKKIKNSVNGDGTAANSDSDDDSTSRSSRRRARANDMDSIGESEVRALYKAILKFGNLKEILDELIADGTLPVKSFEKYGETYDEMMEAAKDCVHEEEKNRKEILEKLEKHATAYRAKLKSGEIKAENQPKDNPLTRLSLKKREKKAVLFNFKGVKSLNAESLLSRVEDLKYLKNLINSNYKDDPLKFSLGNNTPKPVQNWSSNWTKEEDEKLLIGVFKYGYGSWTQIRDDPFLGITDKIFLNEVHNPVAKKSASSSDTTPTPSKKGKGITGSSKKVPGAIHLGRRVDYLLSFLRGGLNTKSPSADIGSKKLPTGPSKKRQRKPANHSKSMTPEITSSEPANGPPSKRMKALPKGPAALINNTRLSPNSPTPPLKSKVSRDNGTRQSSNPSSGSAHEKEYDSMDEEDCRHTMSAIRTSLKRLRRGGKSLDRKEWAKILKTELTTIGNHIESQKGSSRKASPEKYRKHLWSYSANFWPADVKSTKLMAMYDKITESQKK

Take `Cc1ccc(CN(C)C(=O)CN2CC(n3cccn3)C2)o1`: the Percent Effect in experiment [1] is -6.67%; in [2], 2.63%; in [3], 17.5%; in experiment [4] it was -1.07%; with Trypanosoma cruzi, -1.46%; in experiment [5] it was -4.73%. Moreover, the Percent Effect in [6] is 23.1% and 34.2% and 27.3%; in the experiment with N/A it was 20.4% and 19.7%; in the experiment listed under Homo sapiens, 22.7%; in [7] it was -2.13%; in experiment [8] it was -2.6%; in experiment [9] it was -1.83%.

Turning to `Cc1cc(C2CCCN(C(=O)c3c(C)noc3C)C2)n[nH]1` (stereo not given), the Percent Effect in experiment [1] was -3.57%; in experiment [2], 2.63%; in experiment [3] it was 9.83%; in experiment [4], 9.23%; in the experiment on Trypanosoma cruzi, 0.292%; in experiment [5], -20.1%. Also, the Percent Effect is 16.6% and 37.9% and 18.8% in experiment [6]; 18% and 16.2% in the experiment on N/A; -5.01% in the experiment listed under Homo sapiens; 7.45% in experiment [7]; 7.79% in [8]; -1.42% in experiment [9].

As to `O=C(Nc1ccc(F)c(Br)c1)N1CCCC1`, the Percent Effect is -2.64% in [1]; -2.7% in experiment [2]; 4.93% in experiment [3]; -0.317% in [4]; -4.49% in the experiment on Trypanosoma cruzi; 2.92% in [5]. Further, the Percent Effect in experiment [6] was 53.1% and 53% and 53.3%; in the experiment on N/A it was 8.61% and 7.62%; in the experiment listed under Homo sapiens, 18.2%; in experiment [7], -34.6%; in [8] it was 3.66%; in experiment [9], -3.18%.

`COc1ccc(Cl)cc1C(=O)N1CCOC2(CNCCOC2)C1` (stereo not given): the Percent Effect in [1] was -5.73%; in experiment [2] it was -2.7%; in experiment [3], 0.241%; in experiment [4], -0.752%; in the experiment with Trypanosoma cruzi, -3.86%; in experiment [5] it was -1.43%. In addition, the Percent Effect in experiment [6] was 7.59% and 10.9% and 31.4%; in the experiment with N/A, 12.4% and 13.6%; in the experiment filed under Homo sapiens, -6.05%; in experiment [7], 2.65%; in experiment [8] it was 4.88%; in [9], -2.64%.

On to `CC(C1CC1)N(C)C(=O)c1cnc(-c2ccc3c(c2)OCO3)s1` (stereo not given), for which the Percent Effect was -5.81% in [1]; 0% in experiment [2]; 11.9% in experiment [3]; 0.585% in [4]; -3.33% in the experiment on Trypanosoma cruzi; -1.82% in experiment [5]. For the same compound, the Percent Effect in experiment [6] was 68.6% and 72.1% and 62.6%; in the experiment with N/A, 34.7% and 35.5%; in the experiment listed under Homo sapiens, 12.2%; in [7] it was -2.15%; in experiment [8], -2.5%; in [9] it was -10.2%.

Consider `Cc1ccc(NCc2cncc3c2CCN(C(=O)C2CC=CC2)C3)nn1`, for which the Percent Effect is -0.965% in experiment [1]; 5.33% in [2]; -0.665% in experiment [3]; 8.87% in [4]; 1.74% in the experiment on Trypanosoma cruzi; -24.9% in [5]. Further, the Percent Effect in experiment [6] was 30.2% and 30.4% and 33.3%; in the experiment on N/A, 16.9% and 15.1%; in the experiment filed under Homo sapiens, -6.99%; in [7] it was 13.5%; in experiment [8], 32.5%; in [9], -6.63%.

In the case of `Cc1ccc(S(=O)(=O)Nc2ccc(-n3cccc3C(=O)O)c(C)c2)s1`, the Percent Effect was -4.28% in experiment [1]; 5.26% in [2]; 12.2% in experiment [3]; 2.35% in [4]; -5.55% in the experiment on Trypanosoma cruzi; 9.47% in [5]. In addition, the Percent Effect was 29.7% and 25.9% and 32.3% in experiment [6]; 14.7% and 12.8% in the experiment on N/A; -7.51% in the experiment filed under Homo sapiens; -9.57% in experiment [7]; -15.6% in experiment [8]; 4.9% in experiment [9].

Turning to `Cn1cc(-c2cnc(N3CCCC3)nc2)cc1C(=O)O`, the Percent Effect in experiment [1] was -4.18%; in [2] it was 8.11%; in [3], 4.07%; in [4], 6.18%; in the experiment with Trypanosoma cruzi it was 6.05%; in [5], 22.9%. The Percent Effect in experiment [6] was 95.3% and 96.7% and 97.6%; in the experiment with N/A, 80% and 80.9%; in the experiment listed under Homo sapiens, -5.85%; in experiment [7], 5.94%; in experiment [8], 13.4%; in experiment [9], -8.33%.

Turning to `CCc1nc(CN2CCCN(C(=O)CCc3ccco3)CC2)cs1`, the Percent Effect in experiment [1] is -4.67%; in experiment [2], 8.86%; in experiment [3] it was -0.445%; in [4], -5.08%; with Trypanosoma cruzi, 5.64%; in [5] it was -4.95%. Further, the Percent Effect is 56.6% and 53% and 44.8% in experiment [6]; 0.501% and 5.84% in the experiment on N/A; 3.92% in the experiment filed under Homo sapiens; 7.29% in experiment [7]; 15.2% in [8]; -32.7% in experiment [9].

Turning to `Cc1nc(CN2CCCC(N(C)Cc3cscn3)C2)no1` (stereo not given), the Percent Effect in experiment [1] is -5.04%; in experiment [2], 5.2%; in experiment [3], -1.86%; in experiment [4], -3.2%; in the experiment with Trypanosoma cruzi it was 7.54%; in experiment [5] it was -6.11%. Also, the Percent Effect was 40.2% and 44.8% and 59.4% in experiment [6]; 16.1% and 22% in the experiment with N/A; 17.1% in the experiment listed under Homo sapiens; 3.81% in experiment [7]; 11.8% in [8]; -17.6% in [9].

The values are drawn from ChEMBL document CHEMBL3988442, “University of Dundee, Small-Polar-MMV Screening Library” (2021).
